This is a sample that favours compounds with a hit; in the whole collection about 0.28% have one here.
hcGAS inh: inhibitors of human cGAS; Q8N884; recombinant h-cGAS, ATP depletion, Kinase-Glo luminescence; inhibition, % at 12.5 µM; 290,000 tested, 0.081% active; AID 1259398
mcGAS inh: mouse cGAS inhibition by luminescence. recombinant cGAS, Kinase-Glo ATP depletion luminescence. inhibition, % at 12.5 µM. 160,000 tested, 0.15% active. Q8C6L5
Target sequence (Q8C6L5 whole entry, looked up): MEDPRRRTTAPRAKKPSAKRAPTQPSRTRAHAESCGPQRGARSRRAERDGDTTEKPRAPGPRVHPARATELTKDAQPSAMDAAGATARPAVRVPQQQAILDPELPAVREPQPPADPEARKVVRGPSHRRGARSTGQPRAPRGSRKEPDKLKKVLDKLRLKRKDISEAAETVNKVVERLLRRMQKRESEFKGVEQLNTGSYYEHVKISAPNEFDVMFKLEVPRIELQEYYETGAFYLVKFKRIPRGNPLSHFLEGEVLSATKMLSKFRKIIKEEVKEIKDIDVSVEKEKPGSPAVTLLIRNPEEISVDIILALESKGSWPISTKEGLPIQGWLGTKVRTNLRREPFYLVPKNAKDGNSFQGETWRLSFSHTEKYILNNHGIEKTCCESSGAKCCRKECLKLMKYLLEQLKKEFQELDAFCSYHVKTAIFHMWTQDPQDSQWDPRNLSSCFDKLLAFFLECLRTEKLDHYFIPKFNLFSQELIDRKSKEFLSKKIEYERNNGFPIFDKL
NPYLR7 ag: mosquito NPYLR7 agonism. 270,000 tested, 0.15% active. HEK293T NPYLR7/Galpha15, GCaMP6s calcium fluorescence. activation, % at 10 µM; in the data active = activation above about 40%
Each line names hits and unclear results; the compound was inactive in the other large screens; ! = not confirmed by another sample. Cut-off read from the data, not from the text of the source, unless noted: active = inhibition above about 40%; inactive = the rest.

O=C(c1c[nH]c(=O)c(Cl)c1)N1CCCc2cc(Br)ccc21	none (no result: mcGAS inh)
CCC(C)[n+]1c(C)cc(C=C2Sc3ccccc3N2C)cc1C (stereo unspecified)	NPYLR7 ag 173 (no result: mcGAS inh)
N#Cc1ccc(C(=O)Nc2ccc3[nH]cc(CCN4CCN(c5cccc(C(F)(F)F)c5)CC4)c3c2)cc1	none
O=C(O)CCC(=O)c1cccs1	hcGAS inh 47.9
CC(C)c1nc2cc(C(=O)NCCC(c3ccccc3)c3ccco3)ccc2o1 (stereo unspecified)	none
NC(=NC1C2CC3CC(C2)CC1C3)Nc1ccc(I)cc1 (stereo unspecified)	NPYLR7 ag 43 (no result: mcGAS inh)
O=C(NCc1ccccc1Cn1cncn1)C1CCCC1	none (no result: mcGAS inh)
COc1cccc(CN(C(=O)c2cccc(F)c2)C2CC2)c1OCc1nc(CO)cs1	none
COc1ccccc1-c1cc(C(=O)NCCN2CCCC2)n2nc(-c3ccc(Cl)cc3)cc2n1	mcGAS inh 44!
COc1ccc(N=Cc2c(O)n(-c3ccccc3)c(=O)c3ccccc23)c(OC)c1	none
O=C(CCC1CCCC1)Nc1nc(-c2ccccc2Cl)cs1	none (no result: mcGAS inh)
CCN1C(=Cc2ccc3cc(C)ccc3[n+]2CC)Sc2ccccc21	NPYLR7 ag 74 (no result: mcGAS inh)
Cc1cc(O)c(CN2CCN(C)CC2)c2c1C(=O)/C(=C/c1cccs1)O2	NPYLR7 ag 49.3
O=C1CSC(=S)N1N=Cc1ccc(-c2nc3ccccc3s2)o1	none (no result: mcGAS inh)
COc1ccc(/C=C2\SC(=S)N(C(CCSC)C(=O)O)C2=O)cc1OC (stereo unspecified)	none
O=C(NC(c1ccc(Cl)cc1)C1CC1)c1ccco1 (stereo unspecified)	none
O=C1SC(Nc2ccc(I)cc2)C(=O)N1c1ccccc1 (stereo unspecified)	NPYLR7 ag 63
Cc1cc(OC(=O)CC2CCCC2)c([N+](=O)[O-])c(=O)[nH]1	none
COC(=O)c1ccc(N2CCN(c3nnc(C)s3)C(C)C2)cc1 (stereo unspecified)	none (no result: mcGAS inh)
CCOC(=O)N1CCC(NC(=O)c2sc3nc4c(c(C(F)(F)F)c3c2N)CC(C)CC4)CC1 (stereo unspecified)	NPYLR7 ag 62
NC(=NCCC[C@H](N)C(=O)O)NO	mcGAS inh 58
COc1cc(/C=C2\SC(=S)N(C(C)C(=O)O)C2=O)ccc1O (stereo unspecified)	NPYLR7 ag 82
CCNc1ccc(OC)nc1	NPYLR7 ag 55 (no result: mcGAS inh)
N#Cc1ccc(F)c(CNC(=O)N2CCC(n3ccnc3)CC2)c1	none
CC(C)CN1C(=O)SC(Nc2ccccc2)C1=O (stereo unspecified)	none
CCN1C(=O)SC(N(CCN2C(=O)CSC2=O)c2cccc(C)c2)C1=O (stereo unspecified)	none
CS(=O)(=O)Nc1nc2n(n1)C(c1ccccc1)CC(c1ccc(Cl)cc1)=N2 (stereo unspecified)	NPYLR7 ag 66 (no result: mcGAS inh)
COC(=O)C1=C(C)NC(C)=C(C(=O)OC)C1c1cc(Cl)ccc1OC(F)F	none
Nc1c(O)ccc2c1C(=O)c1ccccc1C2=O	none
CCCCOc1ccc(NC(=O)c2c(-c3ccccc3Cl)noc2C)cc1	none (no result: mcGAS inh)
COc1ccc(C(=O)N(Cc2ccccc2)C2CCC(NC(=O)C3CCN(C(=O)c4ccc(Cl)cc4)CC3)CC2)cc1 (stereo unspecified)	none
COc1cc(C=C2C(=O)N(C)C(=O)N(C)C2=O)cc([N+](=O)[O-])c1O	mcGAS inh 45.7
COc1ccc(N2CCN(c3nc(SCc4cccc(C(=O)N5CCCC5)c4)nc(C)c3C)CC2)cc1	none
Cc1noc(-c2cccc(C(F)(F)F)c2)c1C(=O)NC(C)c1cccc2ccccc12 (stereo unspecified)	none
COc1ccccc1C1CC(c2cccc(F)c2)=NN1C(=O)CN1CCC2(CC1)OCCO2 (stereo unspecified)	none
CCOC(=O)CCNC(=O)CCc1ccc(-c2ccc(F)cc2)n1-c1ccc(NC(C)=O)cc1	none
O=C1NC(=S)S/C1=C/c1cc(Br)c(O)c(Br)c1	mcGAS inh 42.5
O=C1NC(=S)S/C1=C\C(Br)=C\c1ccccc1	mcGAS inh 51.5
COc1ccc(CCN2C3CCC2CC(NC(=O)C24CC[C@@](C)(C(=O)O2)C4(C)C)C3)cc1OC (stereo partly specified)	none
CCCCC(CC)CN=C(N)NC(N)=NCCCCCCN=C(N)NC(N)=NCC(CC)CCCC (stereo unspecified)	NPYLR7 ag 46!
COc1cc(C(=O)NS(=O)(=O)c2ccc(Cl)cc2)ccc1OC(C)C	none (no result: mcGAS inh)
O=C(O)CCc1cccs1	none (no result: mcGAS inh)
O=C(O)Cc1cc(I)c(Oc2ccc(O)c(I)c2)c(I)c1	none
O=C(NCCSc1ccc(Cl)cc1)c1ccc2c(=O)n3c(nc2c1)CCC3	NPYLR7 ag 82 (no result: mcGAS inh)
COC(C)(C)CCCC(C)Cc1nc2ccc(-n3cnnn3)cc2[nH]1 (stereo unspecified)	none (no result: mcGAS inh)
CCC(C1=CCCN(Cc2cn3cc(C)ccc3n2)C1)N(C)C(C)=O (stereo unspecified)	none (no result: NPYLR7 ag)
COC(=O)c1ccccc1C=C1N=C(c2cccc(C)c2)OC1=O	none
COc1ccc(CN2C3CCC2CC(NC(=O)C24CC[C@@](C)(C(=O)O2)C4(C)C)C3)c(OC)c1 (stereo partly specified)	mcGAS inh 76.4
CN1C(=C2C(=O)CC(C)(C)CC2=O)Sc2ccccc21	none (no result: mcGAS inh)
C=CCn1c2ccccc2n2nc(C)nc12	none (no result: mcGAS inh)
Oc1[nH]c(=S)sc1C=Nc1ccccc1	mcGAS inh 57
O=C1NC(=S)N/C1=C\c1cc(Br)c(O)c(Br)c1	none
O=C1C(=Cc2ccco2)Sc2ccccc21	none (no result: mcGAS inh)
O=C(CCl)Nc1ccc2c(c1)C(=O)c1ccccc1C2=O	mcGAS inh 57
Cc1ccc(C2=NN(C(=O)CN3CCN(C)CC3)C(c3ccccc3Cl)C2)cc1 (stereo unspecified)	NPYLR7 ag 45.3
Cc1cccc(OCc2nc(CN(CCN(C)C)C(=O)c3ccccc3F)cs2)c1C	none
NC(Cc1ccc(Cl)cc1)C(=O)O (stereo unspecified)	none
CCCCN(CC(=O)N(Cc1ccccc1)Cc1cccs1)S(=O)(=O)c1ccc(Cl)c([N+](=O)[O-])c1	none
COc1ccccc1-n1c(SCc2ccc(C(=O)O)cc2)nnc1-c1ccccc1Cl	none
CSc1nc2c(c(=O)[nH]1)C(c1ccc3c(c1)OCO3)C1C(=O)CCCC1=N2 (stereo unspecified)	none (no result: mcGAS inh)
CCOC(=O)c1cc(-c2cccc(NC(=O)COc3ccc(Cl)cc3)c2)n(-c2ccccc2C)n1	none
CN(C)CCCN1C(c2ccccc2)=CC(=C2C(=O)N(C)C(=O)N(C)C2=O)C2=C1CCCC2	none
COC(=O)c1ccc(C=CC(=O)c2ccc(O)c(OC)c2)cc1	mcGAS inh 44
C=CCN(CC(=O)N1CCc2sccc2C1c1ccccc1C)S(=O)(=O)/C=C/c1ccccc1 (stereo unspecified)	none
O=C1c2ccc(O)c(O)c2C(=O)c2c(O)ccc(O)c21	hcGAS inh 46.8, mcGAS inh 79.4 (no result: NPYLR7 ag)
CCN=c1scc(-c2ccc(O)c(C(N)=O)c2)n1CC	none (no result: mcGAS inh)
CCCC[n+]1c(C)cc(C=C2Sc3ccccc3N2C)cc1C	NPYLR7 ag 198 (no result: mcGAS inh)
Cc1nn(C)c(Cl)c1/C=C1/CCCc2c1nc1ccccc1c2C(=O)O	NPYLR7 ag 57
COc1ccc(C2=NN(C(=O)CN3CCC4(CC3)OCCO4)C(c3ccccc3OC)C2)cc1 (stereo unspecified)	hcGAS inh 78.3
Cc1ccc(S(=O)(=O)NC(=O)Cn2nc(C)c(Cl)c2C)s1	none
O=S(=O)(Nc1nc2n(n1)C(c1ccccc1)CC(c1ccccc1)=N2)c1ccccc1 (stereo unspecified)	none
COc1c(O)cc2c(=O)oc3c(OC)c(O)cc4c(=O)oc1c2c34	hcGAS inh 75
S=c1oc(-c2sc3ccccc3c2Cl)nn1CN1CCOCC1	hcGAS inh 42.7
CCc1nn(C(C)C(=O)NC(C)CCc2ccco2)c(=O)c2cc3occc3n12 (stereo unspecified)	NPYLR7 ag 68
C=CCn1c(O)c(C=Nc2ccccc2)sc1=S	none
Cc1ccc(NC2C=CS(=O)(=O)C2)cc1C (stereo unspecified)	NPYLR7 ag 110
O=C(COc1cccc[n+]1[O-])N1CCc2ccccc21	none (no result: mcGAS inh)
Cc1nn(CC(=O)Nc2ncccc2OCc2ccccc2)c(C)c1[N+](=O)[O-]	none
COc1cc(C=NN2C(=O)CSC2=S)cc(Br)c1O	none
O=C(CCl)N1CCN(c2ccc(O)cc2)CC1	none
